# Assay results from PubChem BioAssay (EPA / NIEHS).
# Results filed as inconclusive are left out. Active and inactive are the calls of the source. How the source made its calls, unless noted: active means hit-call score of the fitted dose curve at least 0.9, where 1 is the maximum; inactive means score below 0.9.
# Assays:
# [1] = target: Paired box protein Pax-6 (Homo sapiens) (UniProt P26367); assay: ATG_Pax6_CIS: Attagene CIS-FACTORIAL HepG2 Assay for human Paired Box 6 (PAX6) (AID 2282956); conditions: HepG2 CIS-FACTORIAL PAX6 reporter transcription, RNA readout; actives raise or lower the signal
# How it was run: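 HepG2 cells transiently transfected with cis-promoter-driven multiplexed reporter units sensing endogenous transcription factor activity; 24 h chemical exposure. Reporter mRNA quantified by RT-PCR, 6-FAM labelling, HpaI digestion and capillary electrophoresis; bidirectional fit versus DMSO baseline.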
# [2] = ATG_PXRE_CIS: Attagene CIS-FACTORIAL HepG2 Assay for human Pregnane X Receptor Element (PXRE) (AID 2282957); conditions: HepG2 Attagene CIS-FACTORIAL PXRE reporter, mRNA; actives raise or lower the signal
# How it was run: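 HepG2 cells transiently transfected with cis-element-driven multiplexed reporter units; after 24 h chemical exposure, reporter mRNA measured by RT-PCR, 6-FAM labelling, HpaI digestion and capillary electrophoresis. Bidirectional fitting relative to DMSO.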
# [3] = ATG_PPRE_CIS: Attagene CIS-FACTORIAL HepG2 Assay for human Peroxisome Proliferator-activated Response Element (PPRE) (AID 2282958); conditions: HepG2 PPRE cis-element reporter, Attagene transcription factor profiling; actives raise or lower the signal
# How it was run: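 Read-out: fluorescent reporter mRNA fragments resolved by capillary electrophoresis after RT-PCR. HepG2 cells carried transiently transfected PPRE-driven cis reporter constructs and were dosed for 24 h; gain or loss of signal fitted relative to DMSO.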
# [4] = ATG_RORE_CIS: Attagene CIS-FACTORIAL HepG2 Assay for human RAR-related Orphan Receptor Element (RORE) (AID 2282959); conditions: HepG2 Attagene cis-factorial RORE reporter, mRNA; actives raise or lower the signal
# How it was run: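 Readout: fluorescent reporter mRNA by RT-PCR plus capillary electrophoresis, 24 h after dosing transfected HepG2 cells. Endogenous transcription factor activity on a cis promoter element is measured. Gain or loss of signal fitted against DMSO.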
# [5] = ATG_Sox_CIS: Attagene CIS-FACTORIAL HepG2 Assay for human SRY-box transcription factor (SOX) (AID 2282960); conditions: HepG2 Attagene cis-factorial SOX reporter, mRNA; actives raise or lower the signal
# How it was run: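 Read-out: fluorescent RT-PCR products of SOX1-linked reporter transcripts resolved by capillary electrophoresis, fitted bidirectionally against DMSO. Transiently transfected HepG2 cells, 24 h after chemical exposure, endogenous transcription factor activity.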
# [6] = target: Transcription factor Sp1 (Homo sapiens) (UniProt P08047); assay: ATG_Sp1_CIS: Attagene CIS-FACTORIAL HepG2 Assay for human Specificity Protein 1 (Sp1) (AID 2282961); conditions: HepG2 Sp1 cis-reporter transcription, actives raise or lower the signal
# How it was run: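 Read-out: fluorescence of 6-FAM-labeled, HpaI-digested RT-PCR products separated by capillary electrophoresis. HepG2 cells carried transfected cis-element reporter units and were exposed to chemicals for 24 h; gain or loss of signal fitted relative to DMSO.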
# [7] = ATG_SREBP_CIS: Attagene CIS-FACTORIAL HepG2 Assay for human Sterol Regulatory Element Binding (SREBP) (AID 2282962); conditions: HepG2 Attagene cis-factorial SREBP reporter, mRNA; actives raise or lower the signal
# How it was run: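 HepG2 cells transiently transfected with multiplexed cis-promoter reporter units sensing endogenous transcription factors; reporter mRNA measured 24 h after dosing by RT-PCR, 6-FAM labeling, HpaI digestion and capillary electrophoresis. Bidirectional fit versus DMSO.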
# [8] = target: Signal transducer and activator of transcription 3 (Homo sapiens) (UniProt P40763); assay: ATG_STAT3_CIS: Attagene CIS-FACTORIAL HepG2 Assay for human Signal Transducer and Activator of Transcription 3 (STAT3) (AID 2282963); conditions: HepG2, Attagene cis-factorial STAT3 reporter transcription; actives raise or lower the signal
# How it was run: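 Transcript-level reporter assay. HepG2 transient MRTU transfection, 24 h exposure, fluorescence detection after RT-PCR and CE; DMSO baseline.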
# [9] = ATG_TA_CIS: Attagene CIS-FACTORIAL HepG2 Assay for human TA Basal Promoter (AID 2282964); conditions: HepG2 Attagene CIS-factorial TA basal promoter reporter; actives raise or lower the signal
# How it was run: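 Background-control readout: TA basal promoter reporter mRNA, fitted in both directions relative to DMSO. Measured by RT-PCR and capillary electrophoresis 24 hours after treating HepG2 human liver cells transiently carrying multiplexed cis-regulated reporter constructs.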
# [10] = ATG_TAL_CIS: Attagene CIS-FACTORIAL HepG2 Assay for human TAL Basal Promoter (AID 2282966); conditions: HepG2 Attagene cis-factorial TAL promoter reporter; actives raise or lower the signal;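 further: background control endpoint measuring basal TAL promoter reporter mRNA not a specific factor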
# How it was run: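 HepG2 cells transiently transfected with multiplexed cis-promoter reporter units, dosed 24 h. Reporter mRNA quantified by RT-PCR, 6-FAM labelling, HpaI digestion and capillary electrophoresis; TAL basal promoter serves as background control, fitted bidirectionally versus DMSO.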
# [11] = ATG_TGFb_CIS: Attagene CIS-FACTORIAL HepG2 Assay for human Transforming Growth Factor (TGF) (AID 2282967); conditions: HepG2 Attagene CIS TGFb reporter, mRNA transcription; actives raise or lower the signal
# How it was run: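 Endogenous TGFB1-linked transcription factor activity read as reporter mRNA via RT-PCR and capillary electrophoresis, 24 h after dosing transiently transfected HepG2 cells. Gain or loss of signal fitted relative to DMSO.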
# [12] = ATG_VDRE_CIS: Attagene CIS-FACTORIAL HepG2 Assay for human Vitamin D Receptor Element (VDRE) (AID 2282968); conditions: HepG2 VDRE cis-reporter transcription, actives raise or lower the signal
# How it was run: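 RT-PCR/CE readout of reporter mRNA; HepG2, transient transfection, 24 h dosing; DMSO baseline; bidirectional analysis.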
# [13] = target: X-box-binding protein 1 (Homo sapiens) (UniProt P17861); assay: ATG_Xbp1_CIS: Attagene CIS-FACTORIAL HepG2 Assay for human X-box Binding Protein 1 (XBP1) (AID 2282972); conditions: HepG2 XBP1 cis-element reporter, Attagene multiplex; actives raise or lower the signal
# How it was run: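 HepG2 cells transiently transfected with multiple cis-element reporter units report endogenous TF activity; 24 h exposure, then reporter mRNA measured by RT-PCR, 6-FAM labelling, HpaI digestion and capillary electrophoresis. Bidirectional fitting versus DMSO.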
# [14] = ATG_M_19_TRANS: Attagene TRANS-FACTORIAL HepG2 Assay for M19 Transcription Factor (Internal Marker) (AID 2282974; active means hit-call score of the fitted dose curve at least 0.9, where 1 is the maximum); conditions: HepG2 Attagene TRANS-FACTORIAL M19 internal marker reporter
# How it was run: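 24 h chemical exposure of transiently transfected HepG2 (MRTU library). RNA → oligo(dT) RT → PCR → 6-FAM labelling → HpaI cut → CE fluorescence. Positive-direction fit vs DMSO baseline; background internal-marker readout.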
# [15] = ATG_GAL4_TRANS: Attagene TRANS-FACTORIAL HepG2 Assay for GAL4 (Internal Marker) (AID 2282976; active means hit-call score of the fitted dose curve at least 0.9, where 1 is the maximum); conditions: HepG2 Attagene TRANS GAL4 internal marker reporter
# How it was run: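 Background-control readout: GAL4-UAS reporter transcript in transiently transfected HepG2 cells after 24 h compound exposure. Measured by RT-PCR, 6-FAM primer extension, HpaI digest and capillary electrophoresis; gain-of-signal fit versus DMSO.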
# [16] = ATG_TCF_b_cat_CIS: Attagene CIS-FACTORIAL HepG2 Assay for human T-Cell-Factor with beta-catenin (TCF/b-cat) (AID 2282965); conditions: HepG2 TCF/beta-catenin cis-reporter transcription, actives raise or lower the signal
# How it was run: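 Using capillary electrophoresis as the read-out, labelled reporter cDNA fragments from transiently transfected HepG2 were sized and quantified. Exposure lasted 24 hours; activity in either direction was referenced to DMSO.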
# [17] = target: Estrogen receptor (Homo sapiens) (UniProt P03372); assay: ATG_ERa_TRANS: Attagene TRANS-FACTORIAL HepG2 Assay for human Estrogen Receptor alpha (ERa) (AID 2282970; active means hit-call score of the fitted dose curve at least 0.9, where 1 is the maximum); conditions: HepG2 Attagene TRANS ERa GAL4 reporter, mRNA
# How it was run: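 HepG2 cells transiently transfected with multiplexed GAL4-UAS reporter units read out chimeric NR-Gal4 activity. After 24 h compound exposure, reporter mRNA was quantified by RT-PCR, 6-FAM labeling, HpaI digestion and capillary electrophoresis, relative to DMSO.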
# [18] = target: Steroid hormone receptor ERR1 (Homo sapiens) (UniProt P11474); assay: ATG_ERRa_TRANS: Attagene TRANS-FACTORIAL HepG2 Assay for human Estrogen-Related Receptor alpha (ERRa) (AID 2282971; active means hit-call score of the fitted dose curve at least 0.9, where 1 is the maximum); conditions: HepG2 Attagene TRANS reporter, ERRa transactivation
# How it was run: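 HepG2 cells transiently transfected with GAL4-UAS reporter units and chimeric NR-Gal4 constructs; after 24 hour compound incubation, reporter mRNA quantified by RT-PCR, fluorescent labelling and capillary electrophoresis, gain of signal versus DMSO.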
# Signal transducer and activator of transcription 3 (Homo sapiens), sequence (P40763 whole entry, looked up): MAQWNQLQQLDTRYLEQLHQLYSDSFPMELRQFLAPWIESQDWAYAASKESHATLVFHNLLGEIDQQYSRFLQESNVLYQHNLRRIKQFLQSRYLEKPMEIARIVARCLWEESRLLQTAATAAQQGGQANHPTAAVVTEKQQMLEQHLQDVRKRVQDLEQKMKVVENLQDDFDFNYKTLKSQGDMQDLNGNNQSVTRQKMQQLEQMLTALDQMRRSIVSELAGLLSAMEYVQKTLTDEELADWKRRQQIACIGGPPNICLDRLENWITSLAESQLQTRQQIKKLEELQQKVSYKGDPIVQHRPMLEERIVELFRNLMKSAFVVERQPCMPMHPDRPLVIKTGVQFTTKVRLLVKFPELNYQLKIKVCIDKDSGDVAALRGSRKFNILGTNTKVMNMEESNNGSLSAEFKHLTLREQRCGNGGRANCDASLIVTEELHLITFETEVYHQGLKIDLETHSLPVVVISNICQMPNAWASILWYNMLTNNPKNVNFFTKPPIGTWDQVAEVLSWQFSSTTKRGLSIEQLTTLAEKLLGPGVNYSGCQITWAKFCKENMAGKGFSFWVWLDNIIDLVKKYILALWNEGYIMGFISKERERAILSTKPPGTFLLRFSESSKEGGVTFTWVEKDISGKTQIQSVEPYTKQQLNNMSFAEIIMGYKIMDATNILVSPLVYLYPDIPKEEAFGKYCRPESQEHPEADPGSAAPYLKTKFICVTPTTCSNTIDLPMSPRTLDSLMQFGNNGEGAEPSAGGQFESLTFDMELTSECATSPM
# Transcription factor Sp1 (Homo sapiens), sequence (P08047 whole entry, looked up): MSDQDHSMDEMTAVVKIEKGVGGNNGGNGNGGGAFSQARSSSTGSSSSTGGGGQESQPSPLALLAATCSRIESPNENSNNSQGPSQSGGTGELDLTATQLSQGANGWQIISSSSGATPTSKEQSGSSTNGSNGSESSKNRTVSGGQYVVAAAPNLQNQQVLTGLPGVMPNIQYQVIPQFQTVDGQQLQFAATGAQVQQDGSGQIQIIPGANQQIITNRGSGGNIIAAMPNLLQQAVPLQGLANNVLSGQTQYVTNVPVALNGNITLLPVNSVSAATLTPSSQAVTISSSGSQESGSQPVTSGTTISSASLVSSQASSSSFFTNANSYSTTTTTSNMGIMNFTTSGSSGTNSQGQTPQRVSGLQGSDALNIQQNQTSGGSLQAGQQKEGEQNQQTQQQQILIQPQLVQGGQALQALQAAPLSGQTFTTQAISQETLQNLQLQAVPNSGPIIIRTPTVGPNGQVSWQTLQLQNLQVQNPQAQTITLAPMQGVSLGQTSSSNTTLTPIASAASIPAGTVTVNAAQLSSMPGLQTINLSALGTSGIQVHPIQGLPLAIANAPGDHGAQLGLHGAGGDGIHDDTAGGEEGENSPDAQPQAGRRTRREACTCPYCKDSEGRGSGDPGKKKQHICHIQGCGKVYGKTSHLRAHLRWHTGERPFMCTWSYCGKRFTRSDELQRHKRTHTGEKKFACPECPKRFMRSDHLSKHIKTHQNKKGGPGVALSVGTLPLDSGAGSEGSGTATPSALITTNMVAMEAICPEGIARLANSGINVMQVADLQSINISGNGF
# Paired box protein Pax-6 (Homo sapiens), sequence (P26367 whole entry, looked up): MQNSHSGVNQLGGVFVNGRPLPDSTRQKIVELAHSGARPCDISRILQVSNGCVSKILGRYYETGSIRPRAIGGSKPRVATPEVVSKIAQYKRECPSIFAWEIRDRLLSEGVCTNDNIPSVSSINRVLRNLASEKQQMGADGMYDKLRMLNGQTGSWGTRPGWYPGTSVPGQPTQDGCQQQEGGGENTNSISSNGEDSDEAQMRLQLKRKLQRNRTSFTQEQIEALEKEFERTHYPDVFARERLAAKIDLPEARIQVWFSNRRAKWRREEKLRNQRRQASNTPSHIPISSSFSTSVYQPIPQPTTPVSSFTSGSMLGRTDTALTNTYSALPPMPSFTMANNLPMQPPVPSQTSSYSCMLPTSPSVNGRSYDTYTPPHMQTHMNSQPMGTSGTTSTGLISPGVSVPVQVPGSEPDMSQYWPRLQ
# X-box-binding protein 1 (Homo sapiens), sequence (P17861 whole entry, looked up): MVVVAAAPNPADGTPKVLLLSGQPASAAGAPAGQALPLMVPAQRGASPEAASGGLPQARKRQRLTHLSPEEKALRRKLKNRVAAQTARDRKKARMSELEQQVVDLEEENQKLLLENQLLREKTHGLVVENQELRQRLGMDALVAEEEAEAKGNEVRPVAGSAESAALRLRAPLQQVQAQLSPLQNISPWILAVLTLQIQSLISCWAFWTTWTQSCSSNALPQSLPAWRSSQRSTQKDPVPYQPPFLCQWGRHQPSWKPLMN
# Estrogen receptor (Homo sapiens), sequence (P03372 whole entry, looked up, the tested form may be a part): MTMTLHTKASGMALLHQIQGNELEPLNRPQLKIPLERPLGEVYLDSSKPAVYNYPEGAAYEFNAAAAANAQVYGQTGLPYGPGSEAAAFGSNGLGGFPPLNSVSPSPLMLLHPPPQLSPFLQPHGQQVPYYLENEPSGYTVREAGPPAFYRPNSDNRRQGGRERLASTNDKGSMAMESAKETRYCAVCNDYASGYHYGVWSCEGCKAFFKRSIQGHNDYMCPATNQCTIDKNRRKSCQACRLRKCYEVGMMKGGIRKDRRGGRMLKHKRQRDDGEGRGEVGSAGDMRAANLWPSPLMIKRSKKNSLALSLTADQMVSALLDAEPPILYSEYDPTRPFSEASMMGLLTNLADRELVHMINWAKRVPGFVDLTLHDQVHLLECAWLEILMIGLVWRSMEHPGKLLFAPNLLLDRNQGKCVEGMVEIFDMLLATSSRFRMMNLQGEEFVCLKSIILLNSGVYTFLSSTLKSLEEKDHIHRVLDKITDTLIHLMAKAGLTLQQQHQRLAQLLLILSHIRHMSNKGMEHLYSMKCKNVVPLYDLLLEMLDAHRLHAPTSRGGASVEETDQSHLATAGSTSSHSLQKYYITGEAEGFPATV
# Steroid hormone receptor ERR1 (Homo sapiens), sequence (P11474 whole entry, looked up, the tested form may be a part): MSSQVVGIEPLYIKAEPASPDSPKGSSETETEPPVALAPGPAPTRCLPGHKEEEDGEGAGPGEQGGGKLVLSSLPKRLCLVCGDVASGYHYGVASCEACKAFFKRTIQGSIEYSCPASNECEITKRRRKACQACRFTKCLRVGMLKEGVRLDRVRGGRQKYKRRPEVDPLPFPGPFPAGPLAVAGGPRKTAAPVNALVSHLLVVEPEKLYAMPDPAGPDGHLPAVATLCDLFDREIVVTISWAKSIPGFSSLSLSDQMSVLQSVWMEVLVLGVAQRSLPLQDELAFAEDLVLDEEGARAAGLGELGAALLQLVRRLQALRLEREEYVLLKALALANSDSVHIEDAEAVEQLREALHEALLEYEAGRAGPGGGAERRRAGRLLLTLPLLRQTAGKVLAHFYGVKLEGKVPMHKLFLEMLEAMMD
Structure (SMILES),outcome [1],AC50 [2],outcome [3],outcome [4],outcome [5],outcome [6],outcome [7],outcome [8],outcome [9],outcome [10],outcome [11],outcome [12],outcome [13],outcome [14],outcome [15],AC50 [7],outcome [16],outcome [2],AC50 [17],outcome [18]
C[Si]1(C)O[Si](C)(C)O[Si](C)(C)O[Si](C)(C)O[Si](C)(C)O1,inactive,27.2 µM (active),inactive,inactive,inactive,inactive,inactive,inactive,inactive,inactive,inactive,inactive,inactive,inactive,inactive,–,–,–,–,–
CC1(C)CCC[C@]2(C)[C@H]3CC(=O)O[C@]3(C)CC[C@@H]12,inactive,3.61 µM (active),inactive,inactive,inactive,inactive,–,inactive,inactive,inactive,inactive,–,inactive,inactive,–,32.3 µM (active),inactive,–,–,–
CCCCCCCCCCCCC,inactive,–,inactive,inactive,inactive,inactive,inactive,inactive,inactive,inactive,inactive,inactive,inactive,–,inactive,–,inactive,inactive,–,–
CC1C(C)(C)C2=C(C(=O)CCC2)C1(C)C (stereo not given),inactive,6.01 µM (active),inactive,inactive,inactive,inactive,inactive,–,inactive,inactive,inactive,inactive,inactive,inactive,–,–,inactive,–,11.5 µM (active),inactive
